The text below walks through data of PubChem BioAssay AID1851 (National Center for Advancing Translational Sciences (NCATS), 2009).

The campaign covered roughly 16,000 compounds. About 5,100 (32%) were called active. Another 25% or so got no clear call; they are omitted. Calls come from the whole dose curve; as a rule, active = well fitted curve in the direction sought with a large enough effect; inconclusive = small, poorly fitted or top-dose-only effect, or effect the other way; inactive = no such curve, though single readings can be large or run the other way. This is one part of the list.
% is set by controls: 0 for no effect and ±100 for the full control effect.

The target of the assay is Cytochrome P450 3A4 (Homo sapiens) (UniProt P08684). Nature of the assay: Cytochrome panel assay with activity outcomes. As to conditions: recombinant CYP, pro-luciferin dealkylation, luminescence, p450-cyp3a4; series mostly up to 57.1 µM; activity, negative = inhibition: at the top concentration.
Cytochrome P450 3A4 (Homo sapiens), sequence (P08684 whole entry, looked up): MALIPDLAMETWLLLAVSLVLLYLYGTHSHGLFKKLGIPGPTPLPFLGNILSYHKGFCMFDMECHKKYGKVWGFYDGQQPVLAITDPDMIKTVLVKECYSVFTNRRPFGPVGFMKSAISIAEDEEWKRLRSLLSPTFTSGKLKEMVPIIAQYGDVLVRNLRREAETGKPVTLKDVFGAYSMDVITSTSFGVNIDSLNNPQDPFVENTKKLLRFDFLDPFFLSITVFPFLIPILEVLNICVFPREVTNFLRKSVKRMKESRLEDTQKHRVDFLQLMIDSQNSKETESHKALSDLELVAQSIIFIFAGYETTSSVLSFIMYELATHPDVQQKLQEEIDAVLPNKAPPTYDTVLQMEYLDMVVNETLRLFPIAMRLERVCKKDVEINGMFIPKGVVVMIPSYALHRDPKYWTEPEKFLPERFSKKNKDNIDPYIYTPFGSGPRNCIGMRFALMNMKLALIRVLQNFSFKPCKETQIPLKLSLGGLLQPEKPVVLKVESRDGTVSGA
Regarding `C[C@H]1CC[C@@]2(NC1)O[C@@H]1C[C@H]3[C@@H]4CC[C@@H]5C[C@@H](O)CC[C@@]5(C)[C@@H]4CC[C@]3(C)[C@@H]1[C@@H]2C`, the “activity, negative = inhibition” value was -6.73% [at 25.6 µM] (inactive). Same read-out and setting: to `OC(c1ccccc1)(c1ccccc1)C1CCNCC1` belongs -16.4% [at 25.6 µM] (inactive); to `C=C(C)[C@H]1CC[C@]2(CO)CC[C@]3(C)[C@@H](CC[C@H]4[C@@]5(C)CC[C@@H](O)C(C)(C)[C@@H]5CC[C@@]43C)[C@H]12`, -23.2% [at 25.6 µM] (inactive). On to `O=C(c1ccc(-c2nnc(Nc3ccccc3)c3ccccc23)cc1)N1C[C@H]2C[C@H](C1)c1cccc(=O)n1C2`, for which the AC50 was 31600 nM (active). For `CC(=O)Nc1ccccc1C(=O)OCC(=O)c1ccc2ccccc2c1`, the “activity, negative = inhibition” value is 7.07% (inactive). The same measure, in the same setting: to `[N-]=[N+]=NCC(=O)c1c[nH]c(=O)[nH]c1=O` belongs 17.4% [at 11.4 µM] (inactive). Still for that read-out and setting: to `Cc1cc2c(C(F)(F)F)cc(=O)oc2c2c1NCCC2` belongs -22.3% (inactive); to `Clc1cnc(Oc2ccc(Oc3ncc(Cl)cc3Cl)cc2)c(Cl)c1`, -3.91% (inactive).

For the compound `C[C@]12CCC3c4ccc(OCC(=O)O)cc4CCC3C1CCC2=O` (some centres not stated), the “activity, negative = inhibition” value is -8.48% [at 11.4 µM] (inactive). As to `CC(C)CNCCc1ccccn1`, the “activity, negative = inhibition” value is -8.38% [at 11.4 µM] (inactive). The same measure, in the same setting: to `COc1ccc(C[C@@H](N)c2ccc(OC)cc2)cc1` belongs -30.1% [at 11.4 µM] (inactive); to `N[C@H](Cc1c[nH]c2ccccc12)P(=O)(O)O`, -2.01% [at 11.4 µM] (inactive). With `CN1CCc2nc3sc(C(=O)NC(C)(C)C)c(N)c3cc2C1`, the activity, negative = inhibition was -11.5% [at 2.29 µM] (inactive). For `O=S(=O)(c1ccccc1)N1CCCCC1c1cccnc1` (configuration not stated), the AC50 was 2240 nM (active).

Regarding `O=[N+]([O-])c1ccc(S(=O)(=O)Cc2ccccc2)c([N+](=O)[O-])c1`, the concentration at half-maximal activity (AC50) was 316 nM (active). As to `COc1ccc2c(c1)CCC1C2CC[C@]2(C)[C@H](NCCCCCCN3C(=O)C=CC3=O)CC[C@@H]12` (some centres not stated), the “activity, negative = inhibition” value is -6.9% (inactive). Same read-out and setting: next, `c1ccc(C2CC2)c(OCC2=NCCN2)c1`: “inactive”; `O=C(O)C[C@H]1NCc2cc3ccccc3nc21`: -6.42% [at 11.4 µM] (inactive); `Nc1nc(N)c(N=Nc2ccc([As](=O)(O)O)cc2)c(=O)[nH]1`: 8.58% [at 11.4 µM] (inactive). Same read-out and setting: to `CN1[C@@H]2CC[C@H]1CC(O)C2` (some centres not stated) belongs 0.0981% [at 25.6 µM] (inactive). On the same count and under the same terms, to `N[C@H](Cc1o[nH]c(=O)c1Cl)C(=O)O` belongs -20.3% (inactive). For the compound `CC(C)(O)/C=C\C(=O)[C@](C)(O)[C@H]1[C@H](O)C[C@]2(C)[C@@H]3CC=C4[C@@H](C=C(O)C(=O)C4(C)C)[C@]3(C)C(=O)C[C@@]12C`, the AC50 was 398 nM (active). Regarding `CCc1ccc(CCN2CCCCC2)nc1`, the “activity, negative = inhibition” value was -16.1% [at 11.4 µM] (inactive).

Turning to `CC(C)(C)c1o[nH]c(=O)c1C[C@H](N)C(=O)O`, the activity, negative = inhibition result is “inactive”. For the compound `CCOC(=O)C1=C(C)OC(N)=C(C#N)C12C(=O)N(C)c1ccccc12` (configuration not stated), the AC50 is 6310 nM (active). Consider `CN1C(=O)C(=Cc2ccc(N3CCCCC3)o2)C(=O)N(C)C1=S`, for which the “activity, negative = inhibition” value was 12.5% (inactive). Regarding `COc1cccc(-n2c(O)c(C=NCCN3CCOCC3)c(=O)[nH]c2=O)c1`, the “activity, negative = inhibition” value was -18.9% (inactive). The same measure, in the same setting: next, `c1cc(C2N3CCCN2CC3)ccn1` (configuration not stated): -11.6% [at 11.4 µM] (inactive). As to `O=c1cccc2n1CC1CNC[C@H]2C1`, the activity, negative = inhibition was -25.1% [at 25.6 µM] (inactive). Same read-out and setting: to `NC[C@@H](Cc1ccccc1)P(=O)(O)O` belongs -4.81% [at 11.4 µM] (inactive).

`C[C@@H](COc1ccccc1)N(CCCl)Cc1ccccc1`: the “activity, negative = inhibition” value was -18.7% [at 25.6 µM] (inactive). Same read-out and setting: to `CC[C@@H]1[C@@H]2C[C@H]3[C@H]4N(C)c5ccccc5[C@@]45C[C@@H]([C@@H]2[C@@H]5O)N3[C@H]1O` belongs 1.61% [at 25.6 µM] (inactive).

A word on the AC50: it is the midpoint of the concentration-response curve, whichever way the signal moves.
